The assay in a line: cAMP Responsive Elements (CRE) small molecule agonists, cell-based qHTS assay: qHTS cell viability counter screen (AID 2060914). Further: nearly all actives have a fitted effect of over 50% in size. The essentials:
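CRE-bla HEK 293T cells, plated 18 h at 37 °C, were exposed to compounds for 3 h at 37 °C/5% CO2. Viability was then measured in the same wells by CellTiter-Glo luminescence after 30 min at room temperature.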

Results filed as inconclusive are left out. Entries that show only a call come without a potency. Unmarked numbers belong to inactive results. Active and inactive are the calls of the source. The call rests on the fitted dose curve; in most records, active means well fitted cell-killing curve with a large enough effect in the repeat runs; inconclusive means weak or mixed curves, or effect the other way; inactive means flat fitted curve, though single readings scatter.

On to `Nc1ccccc1C(=O)OCCc1ccccc1`, for which the Potency result was “inactive”.
On the same count and under the same terms, to `CC1(C)CCC(Cc2ccc(Cl)cc2)C1(O)Cn1cncn1` (centres undefined) belongs “inactive”.
Consider `CC(C)C1(C)N=C(c2ncccc2C(=O)O)NC1=O` (centres undefined), for which the Potency result was “inactive”.
Still for that read-out and setting: as for `CCOCCOC(C)=O`, the entry is “inactive”.
As to `CCC(C)c1ccc(O)cc1` (centres undefined), the Potency entry is “inactive”.
Still for that read-out and setting: to `O=P(Cl)(Cl)Cl` belongs “inactive”; to `O=S1OC[C@@H]2[C@H](CO1)[C@]1(Cl)C(Cl)=C(Cl)[C@@]2(Cl)C1(Cl)Cl` (some centres undefined), “inactive”; to `O=CC=O`, “inactive”.
Same read-out and setting: as for `CCCSP(=O)(OCC)SCCC`, the entry is “inactive”; as for `OCC(Cl)CCl` (centres undefined), “inactive”.
On the same count and under the same terms, as for `O=NN1CCN(N=O)CC1`, the entry is “inactive”; as for `NC(=S)Nc1ccccc1`, “inactive”; as for `CCC(C)(NC(=O)c1cc(Cl)c(C)c(Cl)c1)C(=O)CCl` (centres undefined), “inactive”.
Take `COP(=S)(OC)Oc1ccc(S(N)(=O)=O)cc1`: the Potency result is “inactive”.
The same measure, in the same setting: to `Oc1ccc2ccc3cccc4ccc1c2c34` belongs “inactive”.
For the compound `Clc1c(Cl)c(Cl)c(Cl)c(Cl)c1Cl`, the activity change, negative = cytotoxicity was 9.47% [at 8.39 µM].
For `CCCCCCCCCCCCCl`, the Potency result is “inactive”.
The same measure, in the same setting: as for `O=S(=O)(NS(=O)(=O)C(F)(F)F)C(F)(F)F`, the entry is “inactive”.
For `CC(=O)[C@H]1CC[C@H]2[C@@H]3CC[C@H]4C[C@H](O)CC[C@]4(C)[C@H]3C(=O)C[C@]12C`, the Potency result was “inactive”.
As for `Clc1cc2c(cc1Cl)Oc1cc(Cl)c(Cl)cc1O2`, the activity change, negative = cytotoxicity was 1.6% [at 0.349 µM].
Regarding `O=C(Cl)c1ccc(Cl)cc1`, the Potency entry is “inactive”.
Same read-out and setting: as for `N#C/C=C/c1ccccc1`, the entry is “inactive”; as for `c1cc(OCC2CO2)ccc1Cc1ccc(OCC2CO2)cc1` (centres undefined), “inactive”; as for `O=P1(NCCCl)OCCCN1CCCl` (centres undefined), “inactive”.
Same read-out and setting: to `N#CCCl` belongs “inactive”; to `O=C(N[C@H](c1ccccc1)[C@@H]1CN2CCC1CC2)c1c(Cl)ccc(C(F)(F)F)c1Cl`, “inactive”; to `C(=NC1CCCCC1)=NC1CCCCC1`, “inactive”.
Turning to `CCC(C)c1cc([N+](=O)[O-])cc([N+](=O)[O-])c1O` (centres undefined), the Potency entry was “inactive”.
Same read-out and setting: to `Cc1cc(Cl)ccc1N` belongs “inactive”.
The same measure, in the same setting: as for `COc1nn(C(=O)NS(=O)(=O)c2ccccc2OC(F)(F)F)c(=O)n1C`, the entry is “inactive”; as for `Clc1ccc(Oc2ccccc2)cc1`, “inactive”.
For the compound `CC(C)(C)C(O)(CCc1ccc(Cl)cc1)Cn1cncn1` (centres undefined), the Potency entry is “inactive”.
The same measure, in the same setting: as for `II`, the entry is “inactive”; as for `COP(=S)(OC)Oc1ccc([N+](=O)[O-])cc1`, “inactive”; as for `O=C(Nc1ccccc1)Nc1ccnc(Cl)c1`, “inactive”.
The same measure, in the same setting: as for `O=C(NC(O)C(Cl)(Cl)Cl)NC(O)C(Cl)(Cl)Cl` (centres undefined), the entry is “inactive”; as for `c1ccc2c(c1)oc1ccccc12`, “inactive”.
As for `CCCCCCCCCl`, the Potency entry was “inactive”.
In the case of `CC(C)CP(=S)(S)CC(C)C`, the Potency result was “inactive”.
